VACV Venus inh: vaccinia inhibition (Venus reporter); AID 720580; Vaccinia virus Venus reporter expression, fluorescence; 330,000 compounds, 0.46% hits; Potency, µM (highest dose often 36.5 µM), for the others: at the highest dose activity change, negative = inhibition, actives largely listed as inhibitors; calls by dose curve; tested in A549 cells; note: potency is the fitted concentration of half-maximal effect; nearly all actives have a fitted effect of over 30% in size
HCMV antiviral: inhibitors of human cytomegalovirus; HFF cells, HCMV-luciferase reporter, 72 h; active compounds read low; activity change, negative = inhibition, % at 57.5 µM; 410,000 compounds, 4.5% hits; AID 1259415; in the data active = activity change below about -60%; inconclusive = no clear call, values can overlap the other calls; inactive = above about -39%
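Compounds were evaluated in HFFs infected with an HCMV luciferase reporter virus (MOI 1 PFU/cell). Luciferase in lysates collected 72 h post infection served as the replication measure.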
HCV inhibitor: HCV inhibition; AID 651820; 340,000 compounds, 3.4% hits; Potency, µM (highest dose often 41.8 µM), without a hit: at the top dose activity change, negative = inhibition, usual class: inhibitors; Huh7.5.1 HCVcc-Cre infection, luciferase reporter, 44 h; active = well fitted inhibition curve with a large enough effect; inconclusive = small, poorly fitted or top-dose-only effect, or another doubt; inactive = no such curve, though single readings can be large or run the other way; note: potency is the fitted concentration of half-maximal effect
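Antiviral activity was scored by luciferase reporter output from cells infected with HCVcc-Cre (~0.5 moi) in presence of compound, 44 h infection period, cells seeded 1,000/well 4 h prior.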
FMDV antiviral: foot and mouth disease virus antiviral activity | Potency, µM (doses to about 57.9 µM), inactives show at the highest dose activity change, negative = inhibition, actives largely listed as inhibitors | AID 1159524 | FMDV antiviral cell-based qHTS | 410,000 compounds, 1.2% hits; calls by dose curve; tested in HEK293T cells; note: read-out not given here; potency is the fitted concentration of half-maximal effect; nearly all actives have a fitted effect of over 45% in size
VACV mCherry inh: inhibitors of vaccinia virus infection (mCherry reporter signal); Vaccinia virus mCherry reporter infection, fluorescence; Potency, µM (titrated, usually from 36.5 µM), without a hit: at the highest dose activity change, negative = inhibition, most hits filed as inhibitors; 310,000 compounds, 0.63% hits; calls by dose curve; tested in A549 cells; note: potency is the fitted concentration of half-maximal effect; nearly all actives have a fitted effect of over 35% in size
* marks the source's active call; other numbers are inactive results; i = inactive; ? = inconclusive; . = no result given; [ ] = remark or other dose. Hits are enriched below; roughly 7.3% of the tested compounds scored in any of these assays. % is set by controls: 0 for no effect and ±100 for the full control effect.

SMILES | VACV Venus inh | HCMV antiviral | HCV inhibitor | FMDV antiviral | VACV mCherry inh
CCCSc1nnc(NC(=O)Nc2ccccc2)s1 | -7.0% | -99.4* | 7.8% | 6.3% | i
CCOc1ccc(CCNC(=O)Cn2nc(CC)n3c(cc4c(OC)cccc43)c2=O)cc1OCC | -10.4% | 4.8 | . | -9.9% | -12.1%
CCCSc1nnc(NC(=O)Nc2ccc(F)cc2)s1 | 7.94µM* | -104.4* | ? | -24.9% | .
Cc1ccc(S(=O)(=O)N2C[C@H]3n4c(=O)ccc(=O)n4C[C@H](OC(=O)Nc4cccs4)[C@@]3(O)C2)cc1 | -23.6% | 4.7 | . | ? | ?
COc1ccc(CN2Cc3cnnn3-c3ccccc3C2C#N)cc1 (centres undefined) | -15.9% | -110.2* | 3.98µM* | 25.1µM* | ?
COc1ccc(CN2Cc3cnnn3-c3ccccc3C2c2ccccc2)cc1 (centres undefined) | ? | -16.6 | 1.26µM* | 0.0% | ?
Oc1cccc2ccc(/C=C/c3ccccc3Cl)nc12 | -24.9% | -29.5 | 7.94µM* | 17.6% | ?
Cc1ccc(C(=O)N2C3=C(CCCC3)C(=O)NC23CCCCC3)cc1 | -7.1% | -19.8 | 9.4% | 1.2% | 0.1%
CC(Nc1nc(-c2cccnc2)nc2ccccc12)c1ccc(F)cc1 (centres undefined) | -27.1% | -34.2 | 8.91µM* | -4.1% | ?
CC(C)Nc1nc(Nc2ccc(F)cc2)c2sccc2n1 | ? | -18.6 | . | -28.3% | ?
O=C(CN1C(=O)c2ccccc2C1=O)Oc1ccc(Cl)cc1 | -14.8% | -4.6 | 7.5% | -11.8% | i
Cc1cc(C)nc(NC(=NCCc2c[nH]c3ccccc23)NC(=O)Nc2ccc(Cl)cc2)n1 | ? | ? | 11.2µM* | 0.0% | ?
CCOC(=O)C1CCCN(C(=O)c2cc3nc(-c4ccc5c(c4)OCO5)cc(C(F)(F)F)n3n2)C1 (centres undefined) | . | -22.7 | -3.8% | 35.5µM* | .
CC(C)(C)c1ccc(-c2nc(NCc3cccnc3)c3ccccc3n2)cc1 | -16.8% | -72.0* | 11.2µM* | 16.9% | -15.4%
CC(C)[C@H](CO)Nc1nc(Nc2cccc(Cl)c2)c2ncn(C(C)C)c2n1 | . | . | . | -19.2% | .
COc1ccccc1C1CC(c2ccc(Br)cc2)=NN1C(=O)c1cccnc1 (centres undefined) | ? | 35.3 | ? | 31.6µM* | -21.6%
COc1cc(N(C)C)ccc1/C=C/c1ccnc2ccccc12 | 46.9% | . | . | . | -28.0%
CCCCn1c(NC(=O)c2ccccc2Cl)c(C#N)c2nc3ccccc3nc21 | . | -60.5* | -21.9% | 0.0% | .
Nc1ccc2c(c1)C1(CCC2)NC(=O)NC1=O (centres undefined) | -8.9% | -20.3 | . | -14.4% | -17.6%
CCc1ccc(C(=O)CN(C#N)c2nc(C)cc(C)n2)cc1 | ? | ? | ? | -10.6% | ?
COC(=O)c1sc2cc([N+](=O)[O-])cc(SCC(C)C)c2c1N | -17.7% | -63.5* | -21.9% | -27.6% | -19.1%
CCS(=O)(=O)N1CC(=O)N(c2cccc(Cl)c2C)C(C)(C(=O)NC2CCCCC2)C1 (centres undefined) | -8.2% | 0.0 | . | 9.3% | -8.6%
CN(CCC#N)c1ccc(/C=C/c2ccnc3ccccc23)cc1 | -14.3% | . | . | . | -27.4%
COc1cccc(C2CC(c3cccc(NS(C)(=O)=O)c3)=NN2C(=O)c2ccccc2)c1OC (centres undefined) | -19.5% | -73.2* | ? | -17.8% | -0.4%
O=C(NC1CCCCC1)c1nnc2n1CCN(Cc1cccc(C(F)(F)F)c1)C2 | . | 21.2 | . | . | .
COc1ccc2oc(C(=O)Nc3nc4ccc(S(C)(=O)=O)cc4s3)c(C)c2c1 | -9.9% | -60.1* | 16.0% | ? | -9.9%
Cc1oc2cc(O)cc(C)c2c(=O)c1-c1cnn(-c2ccccc2)c1 | ? | ? | 8.91µM* | 0.0% | -4.2%
CCc1ccc(NC(=O)CN2C(=O)C3CCCN3c3ccc(S(=O)(=O)N(CC)CC)cc32)cc1 (centres undefined) | -6.6% | 6.8 | . | 9.2% | -2.8%
CN(C)c1ccc(C=c2c3cc([N+](=O)[O-])ccc3n3c2cc(-c2ccccc2)[n+]3C)cc1 | 7.9% | -100.0* | ? | 31.6µM* | 42.3%
CCOC(=O)Cc1csc(NC(=O)c2c(O)c3ccccc3n(CCC(C)C)c2=O)n1 | -12.2% | -2.2 | 10µM* | -20.9% | i

Bioassay records from PubChem.
